# “And” between values parts separate entries of the source, which are not always exact repeats. Identical values can stand only once. Results filed as inconclusive are left out. Unmarked numbers belong to inactive results. The source made the active and inactive calls. The call rests on the fitted dose curve; in most records, active means well fitted cell-killing curve with a large enough effect; inconclusive means small, poorly fitted or top-dose-only effect; inactive means flat fitted curve, though single readings scatter.
# Experiment: Cellular viability qHTS for adrenocortical cancer (ACC) cell line NCI-H295R (AID 1963990); further: nearly all actives have a fitted effect of over 60% in size;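 on activity change, negative = viability loss: 0% = DMSO only wells and -100% = full killing with cytotoxic reference compound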
# Details: CellTiter-Glo ATP luminescence, 48 h; series mostly up to 46.1 µM
# In short: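 Readout: CellTiter-Glo luminescence, 20 min RT. Exposure: 48 h, 37C/5% CO2. Cells: NCI-H295R, ITS-DMEM serum-free. Range: up to 46 uM. Analysis: 4PL fit, IC50 plus efficacy.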
# Potency means the concentration at half of the fitted maximal effect.
Compound,Potency,"activity change, negative = viability loss"
Cc1ccc(C(=O)Nc2cccc(C(F)(F)F)c2)cc1Nc1nc(-c2cccnc2)nc2c1cnn2C,3.16 µM (active),
NCCc1ccc(O)c(O)c1,inactive,
COc1cc2ncnc(-n3nc(-c4ccccn4)nc3N)c2cc1OC,inactive,
CC(C)c1ccc2c(c1)c(SC(C)(C)C)c(CC(C)(C)C(=O)O)n2Cc1ccc(Cl)cc1,inactive,
Clc1ccccc1C(c1ccccc1)(c1ccccc1)n1ccnc1,23.1 µM (active),
CN[C@@H](C)[C@H]1[C@H](O)C[C@@]2(C)[C@@H]3CC[C@H]4C(C)(C)[C@@H](NC)CC[C@@]45C[C@@]35CC[C@]12C,,-14.8% [at 9.17 µM]
CCC(c1ccc(O)cc1)C(CC)c1ccc(O)cc1 (stereo unspecified),15.8 µM (active),
Cc1ccc(C(=O)c2cc(O)c(O)c([N+](=O)[O-])c2)cc1,23.1 µM (active) and 31.6 µM (active),
CC(C)(C)c1cc(C(C)(C)C)c(NC(=O)c2c[nH]c3ccccc3c2=O)cc1O,7.08 µM (active),
NC(=O)NO,inactive,
Nc1ccccc1NC(=O)c1ccc(CNC(=O)OCc2cccnc2)cc1,2 µM (active),
COc1cccc(OC)c1-c1cc(C(=O)NC2(C(=O)O)C3CC4CC(C3)CC2C4)nn1-c1ccnc2cc(Cl)ccc12 (stereo unspecified),inactive,
Cc1cn(CCN2CCN(c3ccccc3-c3cc(C#N)cc(C(=O)NCCCN4CCCC4)c3)CC2)c2ccccc12,5.62 µM (active),
CCCCCN(CCC12CC3CC(CC(C3)C1)C2)C(=O)NCCCc1ccncc1,inactive,
COC(=O)N[C@H](C(=O)N[C@@H](Cc1ccccc1)[C@@H](O)CN(Cc1ccc(-c2ccccn2)cc1)NC(=O)[C@@H](NC(=O)OC)C(C)(C)C)C(C)(C)C,inactive,
Nc1c2c(nc3ccccc13)CCCC2,inactive,
NS(=O)(=O)c1cccc2c1C(=O)c1cccc(O)c1C2=O,0.631 µM (active),
CNC(=O)c1cc(Oc2ccc(NC(=O)Nc3ccc(Cl)c(C(F)(F)F)c3)c(F)c2)ccn1,7.08 µM (active),
O=C(N[C@@H](c1ccccc1)[C@@H]1CCCCN1)c1cccc(C(F)(F)F)c1Cl,8.91 µM (active),
O=S(=O)(O)CCS,inactive,
CCN(c1ccccc1)c1cc(NC)[n+](C)c(C)n1,inactive,

# Reference: PubChem BioAssay (NCATS)
